Data from PubChem BioAssay AID624156 (Broad Institute, 2012).
About 900 (2%) of roughly 46,000 compounds were called active. Not shown: some 1% with an inconclusive outcome. Cut-off read from the data, not from the text of the source: active = ROS induction above about 79% (passing the limit was not always enough); inconclusive = no clear call, values can overlap the other calls. The list comes from a sample in which actives are over-represented; it also holds similar structures and randomly drawn compounds.

Assay: ROS inducers in U2OS cancer cells, primary screen, cell-based, H2DCF-DA fluorescence (AID 624156);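 note: 0% = DMSO vehicle median and 100% = reference compound median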
Conditions: at 10 µM, active compounds read high

| SMILES | ROS induction (% of piperlongumine) |
| --- | --- |
| COC(=O)[C@@]1(CCS(=O)(=O)c2ccccc2)N=C(c2ccc(OCCCO)cc2)O[C@H]1c1ccccc1N=[N+]=[N-] | 33.1% (inactive) |
| C[C@@H]1CN([C@H](C)CO)C(=O)c2cc(NS(=O)(=O)c3ccc(F)cc3)ccc2O[C@H]1CN(C)C(=O)Nc1cccc2ccccc12 | 6.38% (inactive) |
| CNC(=O)CN1C(=O)c2ccccc2S1(=O)=O | 3.08% (inactive) |
| CC(CN1CCCC1)OC(=O)c1cc(C(C)(C)C)cc(C(C)(C)C)c1 (configuration not stated) | 21.6% (inactive) |
| C[C@@H]1CN([C@H](C)CO)C(=O)Cc2cc(NC(=O)Cc3ccccc3)ccc2O[C@@H]1CN(C)Cc1ccccc1 | 35.5% (inactive) |
| C[C@H]1CN([C@@H](C)CO)C(=O)c2cc(NC(=O)Nc3ccccc3)ccc2O[C@@H]1CN(C)C(=O)Nc1ccccc1 | -12.6% (inactive) |
| C[C@H](CO)N1C[C@H](C)[C@H](CN(C)C(=O)Nc2ccc3c(c2)OCO3)Oc2ncc(C#Cc3cccc(F)c3)cc2C1=O | 93.9% (active) |
| CC(=NCc1ccc2c(c1)OCO2)C1=C(O)c2ccccc2C1=O | 3.64% (inactive) |
| C[C@@H]1CCCCO[C@@H](CN(C)S(=O)(=O)c2cccs2)[C@@H](C)CN([C@H](C)CO)C(=O)c2cc(NC(=O)Nc3ccc(F)cc3)ccc2O1 | 55.6% (inactive) |
| CCOC(=O)CCSc1nnc2c3ccccc3n(C)c2n1 | 39.9% (inactive) |
| CC[N+]1=C(C)C(C)(C)c2cc(-c3ccccc3)ccc21 | 52.6% (inactive) |
| CCCN(c1ccccc1OC)S(=O)(=O)c1cc(Br)cnc1N | 1.12% (inactive) |
| Cc1ccc(Nc2nc(C)cc(C)c2C(N)=O)cc1 | 19.7% (inactive) |
| Cc1noc(C)c1NC(=O)Nc1ccc2c(c1)C(=O)N([C@H](C)CO)C[C@@H](C)[C@H](CN(C)Cc1ccncc1)O2 | -4.05% (inactive) |
| Cc1ccc(S(=O)(=O)N(C)C[C@H]2Oc3ccc(NC(=O)Cc4cn(C)c5ccccc45)cc3CC(=O)N([C@@H](C)CO)C[C@H]2C)cc1 | 109% (active) |
| Cn1c(=O)c2c(nc(SCC(=O)NC(C)(C)C)n2Cc2ccccc2F)n(C)c1=O | 0.779% (inactive) |
| O=C(COC(=O)c1cc2ccccc2cc1O)c1ccc(OCc2ccccc2)cc1 | 6.42% (inactive) |
| Cn1c(=NC(=O)CCOc2ccccc2)sc2cc(Br)ccc21 | 1.27% (inactive) |
| O=C(Nc1ccccc1)Nc1ccccc1C(=O)N1CCOCC1 | -0.785% (inactive) |
| O=C(CCc1nc(-c2ccccc2Cl)no1)Nc1ccccc1[N+](=O)[O-] | -1.7% (inactive) |
| CCOC(=O)c1nnn2c3ccccc3c(=O)n(C)c12 | 38.4% (inactive) |
| S=C(NCCc1ccc(Cl)cc1)Nc1ccccc1 | -13.7% (inactive) |
| Cc1noc(C)c1NC(=O)Nc1ccc2c(c1)CC(=O)N([C@H](C)CO)C[C@@H](C)[C@@H](CN(C)Cc1ccc(C(F)(F)F)cc1)O2 | 6.6% (inactive) |
| CCOC(=O)c1c(C)nn(-c2ncccc2NC(=O)CCC(=O)O)c1C | -11.2% (inactive) |

| SMILES | ROS induction (% of piperlongumine) |
| --- | --- |
| CCc1cccc(NS(=O)(=O)c2cc(Br)cc3c2N(C(=O)C2CC2)CC3)c1 | 31.7% (inactive) |
| COC(=O)C1=C[C@@H](O)[C@@H](O)[C@H](O[C@@H]2O[C@H](CO)[C@@H](O)[C@H](O)[C@H]2OC(=O)/C=C/c2ccccc2)C1 | -5.34% (inactive) |
| CC(C)OC(=O)C1=c2s/c(=C\c3cccnc3)c(=O)n2C(N)=C(C#N)C1c1cccnc1 (configuration not stated) | 104% (active) |
| CC(C)NC(=O)N(C)C[C@H]1Oc2ccc(NS(=O)(=O)c3cn(C)cn3)cc2CC(=O)N([C@@H](C)CO)C[C@H]1C | 1.5% (inactive) |
| COC(=O)C(CC#Cc1ccc2c(c1)[C@]1(C(=O)N2)[C@H](c2ccccc2OCCO)N2[C@H](c3ccccc3)[C@H](c3ccccc3)OC(=O)[C@H]2[C@@H]1C(N)=O)C(=O)OC | 447% (active) |
| COCCOC(=O)N1C(=O)[C@@]2(c3cc(C#CCNC(N)=O)ccc31)[C@H](C(=O)N1CCN(c3ncccn3)CC1)[C@H]1C(=O)O[C@H](c3ccccc3)[C@H](c3ccccc3)N1[C@@H]2c1ccccc1OCCO | 19.5% (inactive) |
| C[C@H]1CN([C@@H](C)CO)C(=O)c2cc(NC(=O)Cc3cn(C)c4ccccc34)ccc2O[C@@H]1CN(C)Cc1ccc(Cl)c(Cl)c1 | 118% (active) |
| C[C@@H]1CN([C@H](C)CO)C(=O)c2cc(NC(=O)Nc3ccccc3)ccc2O[C@H]1CN(C)S(=O)(=O)c1ccc(F)cc1 | 9.94% (inactive) |
| CC(C)(C)n1ncc2c(=O)n(Cc3ccc(Cl)cc3)cnc21 | -3.3% (inactive) |
| COc1ccc(C=Nc2ccc(C(C)(C)C)cc2)cc1 | -6.06% (inactive) |
| COc1cccc(CNS(=O)(=O)c2ccc3[nH]c(=O)ccc3c2)c1 | -8.9% (inactive) |
| c1ccc(Nc2ncnc3sc(-c4ccccc4)cc23)cc1 | 130% (active) |
| O=C1O[C@@H](c2ccccc2)[C@@H](c2ccccc2)N2[C@@H](c3ccc(OCCO)cc3)[C@]3(C(=O)Nc4ccc(C#CCCO)cc43)[C@@H](C(=O)O)[C@H]12 | 0.895% (inactive) |
| FC(F)(F)c1cccc(NC(=S)Nc2cc(-c3cccs3)[nH]n2)c1 | -6.71% (inactive) |
| Cc1ccc(-n2c(SCC(=O)Nc3cccc(C)c3C)nc3ccccc3c2=O)cc1 | -0.837% (inactive) |
| CC(C)C1N=C2c3ccccc3N=C(SCC(=O)c3ccc(Br)cc3)N2C1=O (configuration not stated) | 63.2% (inactive) |
| Cc1noc(C)c1NC(=O)N(C)C[C@H]1Oc2ccc(NC(=O)C3CCCCC3)cc2CC(=O)N([C@@H](C)CO)C[C@H]1C | -5.41% (inactive) |
| C[C@H]1CN([C@@H](C)CO)C(=O)Cc2cc(NC(=O)Nc3ccc4c(c3)OCO4)ccc2O[C@H]1CN(C)Cc1ccc(C(=O)Nc2ccccc2N)cc1 | 29.3% (inactive) |
| C[C@@H]1CN([C@H](C)CO)C(=O)c2cccc(NC(=O)c3nc4ccccc4s3)c2O[C@H]1CN(C)Cc1ccccc1 | 10.3% (inactive) |
| COc1ccc(NC(=O)N(C)C[C@@H]2Oc3ncc(-c4cccc(OC)c4)cc3C(=O)N([C@H](C)CO)C[C@@H]2C)cc1 | 69.6% (inactive) |
| C[C@@H]1CN([C@@H](C)CO)C(=O)c2cc(NC(=O)CCCN(C)C)ccc2O[C@H]1CN(C)Cc1ccccc1 | -15.8% (inactive) |
| Cc1cc(C(C)(C)C)cc(S(=O)(=O)Nc2ccc(C(=O)N3CCC(C)CC3)cc2)c1C | 5.57% (inactive) |
| CC1CCCC(C)N1C(=O)c1cc2c(s1)-c1ccccc1OC2 (configuration not stated) | -1.02% (inactive) |
